Data published in PubChem BioAssay AID493244 (The Scripps Research Institute Molecular Screening Center, 2011).
Values joined by “and” are separate entries in the source; they are usually repeats but may differ in a detail not shown here. Equal entries are not always repeated. About 390 (0.11%) of roughly 340,000 compounds were called active. For the sample, actives were picked, then their nearest neighbours and some compounds at random. Unmarked numbers belong to inactive results.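 How the source made its calls: active means inhibition above the mean inhibition of all tested compounds plus 3 SD (cut at about 17% in these data); inactive means the rest.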

What follows are molecules tested against Troponin I, cardiac muscle (Homo sapiens) + Troponin T, cardiac muscle (Homo sapiens) + Troponin C, slow skeletal and cardiac muscles (Homo sapiens) (UniProt P19429+P45379+P63316) (assay: calcium desensitizers of cardiac thin filaments – biochemical, IANBD-TnC fluorescence, EC70 calcium, primary screen (AID 493244;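 further: assay run at fixed EC70 calcium of 1.6 mM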)). Details: IANBD-labeled cardiac RTF, Ca2+ fluorescence; at 7.15 µM; stronger effect = higher value.
With `N#CCCn1ncc2ccccc21` the inhibition was -17%. In the case of `COc1ccc(CCNC(=O)COC(=O)c2ncc(Cl)c(Cl)c2Cl)cc1OC`, the inhibition is reported as 4.89%. For `CCN(CC)S(=O)(=O)c1ccc(N2CCOCC2)c(NC(=O)C2CSC3(C)CCC(=O)N23)c1` (stereo unspecified), the inhibition was -5.18%. `Cc1csc(/N=C/N(C)C)c1C#N` gave an inhibition of 5.98%. `COc1ccc(C2CC(=O)NC(=O)C2)cc1` showed an inhibition of -0.2%. With `O=C(O)c1cccc(S(=O)(=O)Nc2ccc(O)cc2Sc2nc3ccccc3s2)c1` the inhibition was 20.3% (active). In the case of `O=S(=O)(Oc1ccccc1C(=S)N1CCOCC1)c1ccc(Cl)cc1`, the inhibition is reported as 1.09%. `Cc1ccc2nc(Nc3ncc4c(n3)CC(C)(C)CC4=O)nc(C)c2c1` was tested, and the inhibition was -5.46%. With `O=S(=O)(c1ccccc1)c1nc(Cc2ccccc2)oc1N1CCOCC1` the inhibition was -3.71%. In the case of `COc1ccc(S(=O)(=O)NC(C)c2ccccc2)cc1C(=O)N1CCCCC1` (stereo unspecified), the inhibition is reported as -3.2%. In the case of `Cc1ccc(OC(=O)CCC(=O)Nc2ccc(Br)cc2)cc1`, the inhibition is reported as -3.9%. Work on `N=c1n(Cc2ccc(Cl)cc2)c2ccccc2n1CC(O)c1ccco1` (stereo unspecified) yielded an inhibition of -16.9%. With `CCc1noc(C)c1C(=O)Oc1ccc(N(C)S(=O)(=O)c2ccc(C)c(C)c2)cc1` the inhibition was 0.79%. Work on `COc1cccc(NC(=S)C(C#N)=C2N(C)c3ccccc3N2C)c1` yielded an inhibition of -5.1%. In the case of `O=C(COC(=O)c1ccc(NS(=O)(=O)c2cccs2)cc1O)Nc1ccc(F)cc1`, the inhibition is reported as -3.11%. For `CC(Sc1nnc(COc2ccccc2)n1-c1ccccc1)C(=O)O` (stereo unspecified), the inhibition was 2%. In the case of `COc1cc(OC)cc(C(=O)NCC(=O)OCc2csc(-c3ccccc3)n2)c1`, the inhibition is reported as 17.6% (active). In the case of `CN(CCCC(=O)Nc1nccs1)S(=O)(=O)c1ccc(Cl)cc1`, the inhibition is reported as -8.75%. Work on `CC1(C)CC(=O)C=C(NCc2ccncc2)C1` yielded an inhibition of -4.04%. `Cc1ccc2c(c1)N(CC(=O)N1CCCC(C)C1)C(=O)CO2` (stereo unspecified) gave an inhibition of -10.6%. In the case of `NC1=NC(c2ccc([N+](=O)[O-])cc2)N(c2ccc(F)cc2)C(N)=N1` (stereo unspecified), the inhibition is reported as 4.59%. `C[N+](C)(C)CCNC(=O)c1cc[n+](Cc2ccccc2)c(/C=N/O)c1` was tested, and the inhibition was 0.25%. With `Cc1cc(C)cc(N(CC(=O)NC2CCCC2)C(=O)CCC(=O)Nc2cc(C)on2)c1` the inhibition was -4.35%. With `CCc1ccc(N2CC(C(=O)Nc3ccc(S(=O)(=O)Nc4nccs4)cc3)CC2=O)cc1` (stereo unspecified) the inhibition was 10.1%. `Cc1cc(NC(=O)CCC(=O)N(CC(=O)NCC2CCCO2)c2ccccc2C)no1` (stereo unspecified) gave an inhibition of -4.7%. For `COC(=O)c1ccc(COC(=O)CNC(=O)c2cccc(OC)c2)o1`, the inhibition was -10.2%. Molecule `COc1ccc(NS(=O)(=O)c2cc(NC(=O)COc3ccccc3F)ccc2OC)cc1` has an inhibition of -0.92%. For `O=C(CNC(=O)C12CC3CC(CC(C3)C1)C2)OCC(=O)N1CCCCC1`, the inhibition was -10.1%. For `Cc1ccc(C(=O)C[n+]2cc(-c3ccccc3)n3c2CCCCC3)cc1`, the inhibition was -12.2% and -7.58%. With `CC(C(=O)NC1CCCCC1)N1C(=O)c2cccc3cccc1c23` (stereo unspecified) the inhibition was 5.31%. `COc1ccccc1CCC(=O)NNC(=O)c1ccncc1` was tested, and the inhibition was -23.1%. `COc1cc(OC)cc(C(=O)NCC(=O)OCC(=O)NC(C)CCc2ccccc2)c1` (stereo unspecified) was tested, and the inhibition was -1.01%. Molecule `CCOC(=O)c1sc(N(Cc2ccccc2)C(=O)CN2C(=O)CN(C)C2=O)nc1C` has an inhibition of -19.2%. `Cc1ccc2c(c1)N(CC(=O)N1CCC(O)CC1)C(=O)CO2` was tested, and the inhibition was 6.2%. Molecule `O=C1Nc2c(Br)cc(Br)cc2C1(O)N1CCOCC1` (stereo unspecified) has an inhibition of -1.44%. For `CCN(CC(=O)Nc1c(F)cccc1F)C(=O)c1ccc(-c2ccc(C(C)=O)cc2)o1`, the inhibition was 1.58%.
